Over roughly 18,000 sequences, “log2 normalized intensity” has its median near 0.36; the highest 2% begin near 7.3. For the sample, the highest values were picked, then their nearest neighbours and some sequences at random.
Molecular target: T1, HNF4alpha8 (COS-7 nuclear extract) (Homo sapiens, UniProt P41235-5 1-452)
T1 sequence: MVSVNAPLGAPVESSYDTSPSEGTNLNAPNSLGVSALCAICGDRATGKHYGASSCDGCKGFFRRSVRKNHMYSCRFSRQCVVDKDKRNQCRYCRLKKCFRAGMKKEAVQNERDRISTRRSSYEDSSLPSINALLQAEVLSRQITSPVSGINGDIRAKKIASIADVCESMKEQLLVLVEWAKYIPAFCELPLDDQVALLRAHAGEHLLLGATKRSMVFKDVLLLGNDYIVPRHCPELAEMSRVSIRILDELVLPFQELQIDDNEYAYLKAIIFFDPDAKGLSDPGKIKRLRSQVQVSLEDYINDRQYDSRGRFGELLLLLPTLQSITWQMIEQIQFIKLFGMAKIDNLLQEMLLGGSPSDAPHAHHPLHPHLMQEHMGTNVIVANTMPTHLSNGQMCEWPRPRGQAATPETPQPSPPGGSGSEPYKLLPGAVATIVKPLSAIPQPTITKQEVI
Test: protein-binding microarray; COS-7 nuclear extract on double-stranded Agilent 4x180k PBM; binding buffer, salt, pH and temperature not given in the material; high values mean tight binding
Settings: chain copies: 2; label: 3' end of strand 1 on the slide; dsDNA, one strand shown
Summary of the method: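 The binding signal is Agilent software's gProcessedSignal after background correction and normalization. Arrays were a custom Agilent SurePrint G3 4x180k design of double-stranded ~60-nt oligonucleotides with ~44,000 test sequences in quadruplicate, probed with nuclear extracts of COS-7 cells transiently expressing a human HNF4α isoform. Scans were made at 2-µm resolution on an Agilent G2565CA scanner.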

Sequence | binding signal
TTCAGCCGCTTTGAGGTCAATGGTAGAAAAGCCTAGGGAGATTAGAGTATCGGTCGA | 1.85 log2 normalized intensity
CTAGGAAACTGACCTTTGCTCATGACTATTGCCTAGGGAGATTAGAGTATCGGTCGA | 6.61 log2 normalized intensity
GGGGACCTTTGGCCTTTACCTGTTACTTATGCCTAGGGAGATTAGAGTATCGGTCGA | 4.06 log2 normalized intensity
AGCATGGAGAAAATTCTGGACCTTCTTATCGCCTAGGGAGATTAGAGTATCGGTCGA | 1.59 log2 normalized intensity
TGATTATTTGTGAAGGCATTATTGGTGAAAGCCTAGGGAGATTAGAGTATCGGTCGA | 0.974 log2 normalized intensity
TTTGAACACCTCTTCTTTCTTCTCTGGTACGCCTAGGGAGATTAGAGTATCGGTCGA | 1.8 log2 normalized intensity
CTATTCTCTAAACTCTGGGCTCTATTTGGAGCCTAGGGAGATTAGAGTATCGGTCGA | 0.51 log2 normalized intensity
ACACTTGCCCTTTGCCCTCACTGGTAGAAGGCCTAGGGAGATTAGAGTATCGGTCGA | 5.8 log2 normalized intensity
ATGCTGGTCTCCTTGCCCCACCCCCCACCCGCCTAGGGAGATTAGAGTATCGGTCGA | 7.48 log2 normalized intensity
TCTTGTCCTTCCCCTTTTGTGTTTGTCCCTGCCTAGGGAGATTAGAGTATCGGTCGA | 3.03 log2 normalized intensity
TCCAGATCAAGGATTTTTTCTTGGACTTTGGCCTAGGGAGATTAGAGTATCGGTCGA | 5.67 log2 normalized intensity
AGTCCAAAGGTCTGAGAACCAAGAGAGCCAGCCTAGGGAGATTAGAGTATCGGTCGA | 1.62 log2 normalized intensity
TCTTATTGCCTCATGTTTGCAGAATGGCTGGCCTAGGGAGATTAGAGTATCGGTCGA | 0.617 log2 normalized intensity
TCCTGGAACTCTGACCTTTGCCCCCAGCCTGCCTAGGGAGATTAGAGTATCGGTCGA | 10.1 log2 normalized intensity
ATGCTTCAAATATTTGGATAATGTGCCCTTGCCTAGGGAGATTAGAGTATCGGTCGA | 3.92 log2 normalized intensity
GTCTCTCAGGCACAGCTCGACCTTTGACCTGCCTAGGGAGATTAGAGTATCGGTCGA | 10 log2 normalized intensity
CGCCGGGCGCCGCTCTGAGTGACCTTTCACGCCTAGGGAGATTAGAGTATCGGTCGA | 5.71 log2 normalized intensity
GAATAATCCCCTCCTGGACTTTGGTCTCATGCCTAGGGAGATTAGAGTATCGGTCGA | 8 log2 normalized intensity
CTCTGGCCAGAGAGATGTCAGCCCAAGATAGCCTAGGGAGATTAGAGTATCGGTCGA | 3.25 log2 normalized intensity
TTTCTGTCCAGAGTTTAAATGACCTCTGCCGCCTAGGGAGATTAGAGTATCGGTCGA | 4.72 log2 normalized intensity
GTGAACTTTGCCCTCTCTTTCTGGAACCTAGCCTAGGGAGATTAGAGTATCGGTCGA | 5.67 log2 normalized intensity
GTACTTTGTACATGGGAATAGACATTCCAGGCCTAGGGAGATTAGAGTATCGGTCGA | 1.99 log2 normalized intensity
TACAGAATTCTCATGGAGGACTTTGGCCTTGCCTAGGGAGATTAGAGTATCGGTCGA | 7.81 log2 normalized intensity

Sequence | binding signal
CATGACCTTTGGACTGTGACCCCACCTCTCGCCTAGGGAGATTAGAGTATCGGTCGA | 7.69 log2 normalized intensity
AGAGCAAGGGTCAAGGGTCATTTGTTTTTAGCCTAGGGAGATTAGAGTATCGGTCGA | 6.31 log2 normalized intensity
AAAGGTCATCGCACCGGCAGGGGAGAACTTGCCTAGGGAGATTAGAGTATCGGTCGA | 1.24 log2 normalized intensity
TAAGTGTGGGTTTAAGTAAGCCCCCTTCCCGCCTAGGGAGATTAGAGTATCGGTCGA | 4.85 log2 normalized intensity
GACCAGCGTGTGGCGCCATTTCAGGTCCACGCCTAGGGAGATTAGAGTATCGGTCGA | 1.74 log2 normalized intensity
ATCTCATCCTGTGACCAAGAATGTCTAACCGCCTAGGGAGATTAGAGTATCGGTCGA | -0.428 log2 normalized intensity
GCTTATCTGGGAGGGGGAGGTTTTGTGTCTGCCTAGGGAGATTAGAGTATCGGTCGA | 0.884 log2 normalized intensity
CATGTTTACTTTTGCAAGGTTTGTTCTTATGCCTAGGGAGATTAGAGTATCGGTCGA | 1.87 log2 normalized intensity
CAAGGGTCAGTTCATTAAAAAAAAAAAAAAGCCTAGGGAGATTAGAGTATCGGTCGA | 0.208 log2 normalized intensity
CATGCTCTTGGAATGTTGAACCTTTCTTTGGCCTAGGGAGATTAGAGTATCGGTCGA | 3.19 log2 normalized intensity
TCTTGACCAGGCAAGCTTGACCTTTGATCCGCCTAGGGAGATTAGAGTATCGGTCGA | 10 log2 normalized intensity
TTAGCTATTTGACCTTCGGCCTCAATTATAGCCTAGGGAGATTAGAGTATCGGTCGA | 7.29 log2 normalized intensity
GGGAGGAGGGCAACCTTTGAACTGGGTCTTGCCTAGGGAGATTAGAGTATCGGTCGA | 4.84 log2 normalized intensity
GGAGCAGAGCGATCAAAGGTCACAGAGACCGCCTAGGGAGATTAGAGTATCGGTCGA | 6.2 log2 normalized intensity
TGTTTGCACTGAGGAATGGAAGGACCTTGGGCCTAGGGAGATTAGAGTATCGGTCGA | 2.07 log2 normalized intensity
AAGGGAGAAAGACATGTTTCTAACTGCCCGGCCTAGGGAGATTAGAGTATCGGTCGA | 0.0984 log2 normalized intensity
TGTTTGTTTTGAGATAGGGTCTTGCTTTGTGCCTAGGGAGATTAGAGTATCGGTCGA | 1.3 log2 normalized intensity
TTACCGGTGTGACTTTGGTTGGATTTCTTGGCCTAGGGAGATTAGAGTATCGGTCGA | 1.56 log2 normalized intensity
TGATCTTTGAAACATAACAGCAACAACACAGCCTAGGGAGATTAGAGTATCGGTCGA | 0.241 log2 normalized intensity
ACTGTAACCTTTGCCCCCCTGGGCTCAAGCGCCTAGGGAGATTAGAGTATCGGTCGA | 6.27 log2 normalized intensity
TGCCCTTTGCCTGGTGATCTTTGTTAGACCGCCTAGGGAGATTAGAGTATCGGTCGA | 3.02 log2 normalized intensity
GACCTTTGCCCTCTGGCCCTTAAAGGCTTTGCCTAGGGAGATTAGAGTATCGGTCGA | 7.8 log2 normalized intensity
TGGGCCAGGTATTTGGACTTTTTGTAGTTTGCCTAGGGAGATTAGAGTATCGGTCGA | 3.34 log2 normalized intensity
